Source: PubChem (National Center for Advancing Translational Sciences (NCATS))
ATXN viability: Viability Counterscreen for Primary qHTS for Inhibitors of ATXN expression; S2 cells (HEK-293 line with an ATXN2-luciferase reporter) viability, CellTiter-Fluor protease fluorescence, 24 h; Potency, µM (doses to about 56.7 µM), usual class: cytotoxic; 400,000 tested, 0.49% active; also: nearly all actives have a fitted effect of over 40% in size
ATXN2 expr inh: Primary qHTS for Inhibitors of ATXN expression; 360,000 tested, 0.72% active; AID 1745845, 2022; Potency, µM (highest dose often 57 µM), without a hit: top-dose activity change, negative = inhibition, usual class: inhibitors; HEK-293 ATXN2-luciferase reporter, luminescence, 24 h; also: % is scaled to controls: 0 for no effect and ±100 for the full control effect; nearly all actives have a fitted effect of over 55% in size
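ATXN2-luciferase reporter cells (luciferase flanked by upstream and downstream ATXN2 gene portions) were treated 24 h at 37 °C with compounds at up to 57 uM. SteadyGlo luminescence gave expression; GF-AFC fluorescence gave viability.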
DT40 TDP1 CPT: qHTS for Inhibitors of human tyrosyl-DNA phosphodiesterase 1 (TDP1): qHTS in cells in presence of CPT | chicken DT40 Tdp1-/-;hTDP1 cells + 20 nM CPT, ATP luminescence, 48 h | Potency, µM (top dose mostly 46.2 µM), for the others: at the top dose activity change, negative = growth inhibition, hits mostly inhibitors | 420,000 tested, 12% active; also: % is scaled to controls: 0 for no effect and ±100 for the full control effect; nearly all actives have a fitted effect of over 55% in size
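Cell growth measured by CellTiter-Glo luminescence after a minimum 48 h, 37 C compound exposure with 20 nM CPT in Tdp1-knockout DT40 cells stably expressing hTDP1, seeded 400/well; qHTS titration format.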
TGFb SMAD3 inh: qHTS for Inhibitors of TGF-b; 410,000 tested, 1.2% active; Potency, µM (highest dose often 46.1 µM), without a hit: at the top dose activity, negative = inhibition, hits mostly inhibitors; AID 588855, 2011; HepG2 CAGA-GFP TGF-b/SMAD3 reporter, GFP fluorescence, 18 h; TGF-beta stimulated, 500 pg/mL final; also: % is scaled to controls: 0 for no effect and ±100 for the full control effect; nearly all actives have a fitted effect of over 65% in size
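HEPG2 CAGA-GFP reporter cells (1000/well, DMEM with 1% FBS) received compounds, then recombinant TGF-beta at 500 pg/mL final for 18 hours at 37 degrees C. Per-cell GFP summed per well was normalised to unstimulated and stimulated DMSO controls before curve fitting.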
DT40 TDP1 no CPT: qHTS for Inhibitors of human tyrosyl-DNA phosphodiesterase 1 (TDP1): qHTS in cells in absence of CPT; Potency, µM (doses to about 46.2 µM), for the others: at the top dose activity change, negative = growth inhibition, most hits filed as inhibitors; DT40 Tdp1-/- hTDP1 cells, no CPT, ATP luminescence, 48 h; 420,000 tested, 15% active; also: % is scaled to controls: 0 for no effect and ±100 for the full control effect; nearly all actives have a fitted effect of over 55% in size
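Cells were dispensed at 400 per well, compounds added by pin tool, plates incubated ≥48 hr at 37 °C, then CellTiter-Glo added for 30 min at room temperature before luminescence reading. Line: DT40 Tdp1-/- complemented with hTDP1; camptothecin omitted.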
HepG2 tox: qHTS for Inhibitors of TGF-b: Cytotox Counterscreen | Potency, µM (titrated, usually from 46.1 µM), without a hit: top-dose activity change, negative = cytotoxicity, most hits filed as cytotoxic | HepG2 CAGA-GFP viability, ATP luminescence, 18 h | 410,000 tested, 0.76% active | AID 588856, 2011
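CellTiter-Glo luminescence gave cytotoxicity after 18 hours at 37 degrees C. The cells were HepG2 CAGA-GFP in 1% FBS DMEM, stimulated with 500 pg/mL TGF-beta after compound addition. %Activity was normalised to no-cell wells (complete cell-killing) and DMSO (no toxicity), and curves were fitted and classified.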
An asterisk follows results filed as active; i = inactive; ? = inconclusive; . = no result given; ! = a repeat was not active; [ ] = another dose, or the depositor's remark. An excerpt weighted towards active compounds, which were near 17% of everything screened. Calls follow the shape of the dose curve; as a rule, active = well fitted curve in the direction sought with a large enough effect; inconclusive = small, poorly fitted or top-dose-only effect, or another doubt; inactive = no such curve, though single readings can be large; an effect the other way counts as inactive or inconclusive. Potency is read from the fitted curve at half-maximal effect.

SMILES	ATXN viability	ATXN2 expr inh	DT40 TDP1 CPT	TGFb SMAD3 inh	DT40 TDP1 no CPT	HepG2 tox
COc1cc(C(=O)NCCCNc2nc3cc(C)cc(C)c3cc2C#N)cc(OC)c1OC	i	-2.6%	?	1.5%	?	-5.6%
CCCc1nc2ccc(C(=O)OC)cn2c1Cc1ccccc1	?	11.4%	?	-8.6%	29.1µM*	14.1%
Cc1cccc(-c2oc3ccc(-c4ccc5c(c4)OCO5)cc3c2C(=O)OCc2ccc(O)cc2)c1	?	-26.5%	16.4µM*	-4.3%	?	8.4%
CC1Cc2ccccc2N1C(=S)Nc1cccc(S(=O)(=O)N(C)C)c1 (centres undefined)	i	-29.9%	16.4µM*	?	?	-28.0%
CCc1cccc(NC(=O)COC(=O)c2cn(CC)c3nc(C)ccc3c2=O)c1	i	6.5%	-10.6%	?	?	-76.7%
CCOP(=O)(OCC)C(Nc1ccc(F)cc1)c1ccccc1 (centres undefined)	i	-15.8%	-3.4%	-18.3%	-30.0%	-22.9%
COCCCNC(=O)C(C)n1c2ccccc2c2cnn(C)c(=O)c21 (centres undefined)	i	13.6%	-16.4%	-24.3%	-20.8%	-7.7%
COc1ccc(CN2CC(=O)N(c3cc(Cl)ccc3C)C2=S)cc1OC	i	-9.4%	?	66.6%	?	2.5%
CCCCCOc1ccc(C(=O)CCC(=O)Nc2ccc(NC(C)=O)cc2)cc1	i	.	-6.1%	-5.4%	-2.3%	-7.6%
CC1(C)CC(N2CCN(Cc3ccccc3)CC2)=CC(=[N+]2CCCCC2)C1	i	?	0.058µM*	?	0.0461µM*	-40.5%
CN(c1cccc(NC(=O)CN(c2ccc(Cl)c(Cl)c2)S(=O)(=O)c2ccccc2)c1)S(C)(=O)=O	i	?	?	0.0%	20.6µM*	-39.9%
COc1ccc(CCNC(=O)C2CC(c3ccc([N+](=O)[O-])cc3)=NO2)cc1 (centres undefined)	i	27.8%	6.51µM*	-4.7%	?	-17.2%
CC1(C)CC(=O)C(N=Nc2cccc([N+](=O)[O-])c2)=C(O)C1	i	1.3%	-2.7%	3.1%	-28.8%	-8.3%
Cc1c(C)[n+](=O)c(-c2ccc(Br)cc2)c(C)n1[O-]	i	-5.1%	2.3%	12.4%	-5.8%	-3.5%
CCc1nc2ccccc2c(=O)n1/N=C/c1ccc(Cl)cc1	i	-8.7%	-29.6%	-14.5%	16.4µM*	-63.7%
COc1ccc(CN(C)C(=O)c2cccc(NS(=O)(=O)c3ccccc3)c2)cc1F	i	-25.1%	-4.3%	-6.0%	-24.9%	-13.2%
COc1ccc(C2=NN(Cc3c(F)cccc3Cl)C(=O)CC2)cc1	i	.	-28.8%	-11.8%	?	-25.9%
Cc1ccccc1OCCC(=O)OCC(=O)Nc1c(F)cccc1F	i	-4.1%	-12.6%	22.1%	-4.0%	0.0%
O=C(NCC(c1cccnc1)N1CCN(c2ccc(F)cc2)CC1)c1ccc(F)cc1 (centres undefined)	i	3.1%	?	3.1%	16.4µM*	-3.5%
Cc1cccc(C)c1NC(=O)c1sccc1SCC#N	i	-3.2%	11.2µM*	22.9%	?	-8.0%
COc1cc2c(cc1OC)C(COc1ccccc1OC)N(C(=O)c1ccc(S(=O)(=O)N3CCCC3)cc1)CC2 (centres undefined)	i	-8.6%	16.4µM*	-2.9%	?	-28.4%
Cc1ccc(C(O)c2ccc(-n3ccnc3)cc2)cc1 (centres undefined)	?	.	?	-11.7%	14.6µM*	-1.4%
CCOC(=O)c1cccc(NC(=O)c2oc3c(c2C)-c2nn(CC)cc2CC3)c1	.	.	?	-13.7%	?	-42.6%
O=C1N/C(=C/c2ccc(N3CCOCC3)o2)C(=O)N1c1ccccc1	?	?	11.6µM*	?	9.2µM*	-47.2%
Cc1cc2ccccc2n1CCNC(=O)c1cccc(Cl)c1	i	6.9%	14.6µM*	-10.5%	7.31µM*	-21.4%
SMILES	ATXN viability	ATXN2 expr inh	DT40 TDP1 CPT	TGFb SMAD3 inh	DT40 TDP1 no CPT	HepG2 tox
Cc1ccc(N2C(=O)CC(Sc3cccs3)C2=O)cc1 (centres undefined)	i	.	16.4µM*	-10.9%	5.8µM*	2.8%
O=C1CC(Sc2nnnn2C2CCCCC2)C(=O)N1c1ccccc1 (centres undefined)	?	0.0%	2.91µM*	?	4.11µM*	-81.8%
O=C(c1cc(-c2ccccc2)nc2ccccc12)N1CCN(c2ccccc2O)CC1	i	-9.4%	16.4µM*	0.0%	18.4µM*	1.4%
CCCc1nc2ccccc2c(=O)n1/N=C/c1ccccc1O	i	14.3%	?	2.82µM*	-22.2%	-36.1%
COc1ccccc1C(CC(=O)Nc1nccs1)c1ccco1 (centres undefined)	i	5.8%	?	-6.3%	14.6µM*	-23.3%
COC(=O)c1sccc1NC(=O)c1cc(-c2ccc(C)cc2C)nc2ccccc12	i	-14.7%	?	7.3%	?	10.3%
Cc1cc(F)ccc1S(=O)(=O)N1CCCOC1CNC(=O)C(=O)NC1CCCC1 (centres undefined)	i	-11.6%	-4.9%	0.8%	8.2%	3.9%
CCOC(=O)c1c(C)n(CC(O)c2ccccc2)c2ccc(O)cc12 (centres undefined)	i	6.5%	?	?	18.4µM*	-21.2%
CCN(CC)CCNC(=O)CCc1c(C)nc2c(c(C)nn2-c2ccc(C)c(C)c2)c1C	?	-38.3%	?	?	16.4µM*	-65.9%
O=C(NCc1ccc(F)cc1)c1cc(C2CCCCN2S(=O)(=O)c2ccc(F)cc2F)on1 (centres undefined)	i	-9.5%	23.1µM*	-21.7%	?	-20.4%
Cc1ccc2c(=O)cc(CSc3ccccc3)[nH]c2c1C	i	21.6%	?	9.7%	?	0.5%
CC(C1CC1)N(Cc1ccccc1)C(=S)Nc1cccc(C(F)(F)F)c1 (centres undefined)	i	?	?	?	?	-15.8%
COC(=O)[C@@H](Cc1ccccc1)NC(=O)[C@H]1CCC(=O)N1C(=O)OCc1ccccc1	i	-14.6%	-19.3%	-1.1%	-5.4%	-14.3%
